Results as given in PubChem BioAssay (Tox21).
Records with an inconclusive call do not appear. Active and inactive are the calls of the source. Unless noted, the call rests on the fitted dose curve; in most records, active means well fitted curve in the direction sought with a large enough effect in the repeat runs; inconclusive means weak or mixed curves; inactive means no such curve, though single readings can be large; an effect the other way counts as inactive or inconclusive.

Columns and labels:
[1] = qHTS assay to identify small molecule antagonists of the estrogen receptor alpha (ER-alpha) signaling pathway using the BG1 cell line in the presence of 0.1 nM 17-beta-estradiol - cell viability counter screen (AID 1259241); further: nearly all actives have a fitted effect of over 40% in size
Procedure, shortened: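 Following 5 days in phenol red-free medium with charcoal-stripped serum, VM7Luc4E2 cells received test compounds alongside 0.1 nM 17beta-estradiol (final) at 37C for 22 hr. Live cells were then quantified via protease-substrate fluorescence.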

[2] = qHTS assay to identify small molecule antagonists of the androgen receptor (AR) signaling pathway using the MDA cell line in the presence of 0.5 nM R1881 - cell viability counter screen (AID 1259242); further: nearly all actives have a fitted effect of over 45% in size
Procedure, shortened: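 Concentration-response screen of compounds for toxicity in MDA-kb2 reporter cells: 16 hr at 37C with 0.5 nM R1881, endpoint live-cell protease fluorescence measured in the reporter wells.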

[3] = target: Estrogen receptor (Homo sapiens) (UniProt P03372); test: qHTS assay to identify small molecule antagonists of the estrogen receptor alpha (ER-alpha) signaling pathway using the BG1 cell line in the presence of 0.1 nM 17-beta-estradiol (AID 1259244); further: nearly all actives have a fitted effect of over 50% in size; further: potency means the concentration at half of the fitted maximal effect
Sequence of Estrogen receptor (Homo sapiens) (P03372 whole entry, looked up): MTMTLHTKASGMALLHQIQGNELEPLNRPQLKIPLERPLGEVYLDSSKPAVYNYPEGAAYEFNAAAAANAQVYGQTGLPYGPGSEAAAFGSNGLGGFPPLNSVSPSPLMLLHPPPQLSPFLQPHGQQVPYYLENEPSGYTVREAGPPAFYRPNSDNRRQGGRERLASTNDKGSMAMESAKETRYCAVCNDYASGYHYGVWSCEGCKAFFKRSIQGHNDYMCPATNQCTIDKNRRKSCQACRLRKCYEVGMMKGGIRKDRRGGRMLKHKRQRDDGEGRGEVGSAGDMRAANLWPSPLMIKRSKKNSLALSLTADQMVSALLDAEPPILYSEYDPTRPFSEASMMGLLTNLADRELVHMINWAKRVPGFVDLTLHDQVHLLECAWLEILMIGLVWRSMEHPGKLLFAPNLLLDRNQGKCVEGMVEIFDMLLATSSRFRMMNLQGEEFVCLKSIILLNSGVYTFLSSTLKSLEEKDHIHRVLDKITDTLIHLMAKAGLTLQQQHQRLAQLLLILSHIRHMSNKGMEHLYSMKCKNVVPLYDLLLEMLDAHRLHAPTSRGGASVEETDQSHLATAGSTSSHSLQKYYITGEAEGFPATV
Procedure, shortened: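 Compounds were tested against 0.1 nM (final) 17beta-estradiol in VM7Luc4E2 cells, which express full-length ER-alpha and an ERE-luciferase reporter; luminescence was recorded following 22 h exposure.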

[4] = qHTS assay to identify small molecule HDAC inhibitors - cell viability counter screen (AID 1259365); further: series mostly up to about 92 µM; nearly all actives have a fitted effect of over 50% in size
Procedure, shortened: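 HCT-116 wild-type, overnight attachment; 2hr drug exposure, 37C; CellTiter-Glo luminescent ATP readout after 30min RT.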

[5] = qHTS assay to identify small molecule agonists of the sonic hedgehog signaling (Shh) pathway - cell viability counter screen (AID 1259366); further: nearly all actives have a fitted effect of over 50% in size
Procedure, shortened: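 Compounds in DMSO were pin-transferred onto 3T3 Gli1-Luc cells that had settled 4hr; plates then stood 24hr at 37C and 5% CO2. One hour before the end, CellTiter-Fluor was added and fluorescence recorded.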

[6] = qHTS assay to identify small molecule antagonists of the sonic hedgehog signaling (Shh) pathway - cell viability counter screen (AID 1259367); further: nearly all actives have a fitted effect of over 55% in size
Procedure, shortened: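 Cytotoxicity was assessed in parallel with Shh reporter activity by measuring live-cell protease fluorescence (CellTiter-Fluor) in NIH/3T3 cells stably carrying Gli1-Luc, treated with compound under conditioned medium stimulation for 23 hr plus 1 hr reagent incubation.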

[7] = qHTS assay to identify small molecule agonists of the sonic hedgehog signaling (Shh) pathway (AID 1259368; calls by dose curve;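 further: NIH/3T3-derived 3T3Gli1-Luc cells carrying a stable Gli1-driven firefly luciferase reporter; series mostly up to about 92 µM; nearly all actives have a fitted effect of over 15% in size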)
Procedure, shortened: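 Hedgehog pathway agonism scored by increased firefly luciferase luminescence in 3T3Gli1-Luc cells treated 24 hr at 37 C; detection used a 30 min room-temperature reagent incubation.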

[8] = qHTS assay to identify small molecule agonists of the androgen receptor (AR) signaling pathway in the presence of an antagonist - cell viability counter screen (AID 1259379);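 further: MDA-kb2 human breast cancer cells carrying an MMTV luciferase reporter; series mostly up to about 92 µM; nearly all actives have a fitted effect of over 25% in size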
Procedure, shortened: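 MDA-kb2 viability measured by CellTiter-Fluor fluorescence in the same wells as the luciferase signal; nilutamide 3.0uM final; 15-point compound titration; 16 hr at 37C.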

[9] = qHTS assay to identify small molecule agonists of the estrogen receptor beta (ER-beta) signaling pathway - cell viability counter screen (AID 1259380); further: nearly all actives have a fitted effect of over 30% in size; further: potency means the concentration at half of the fitted maximal effect
Procedure, shortened: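 Measured: luminescence from CellTiter-Glo after 30 min at room temperature, added to wells already read for the LiveBLAzer FRET reporter (2 hr substrate); ER-beta-UAS-bla HEK293T cells had 16 hr compound treatment at 37C, 5% CO2.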

[10] = qHTS assay to identify small molecule antagonists of the estrogen receptor beta (ER-beta) signaling pathway - cell viability counter screen (AID 1259382); further: series mostly up to about 92 µM; nearly all actives have a fitted effect of over 55% in size
Procedure, shortened: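 Readout: luminescence, CellTiter-Glo, same wells as bla assay. System: ER-beta-UAS-bla GripTite HEK293T, 2% charcoal-stripped FBS. Exposure: compounds plus 1nM 17-beta-estradiol, 16 hr, 37C.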

[11] = target: Estrogen receptor (Homo sapiens) (UniProt P03372); test: qHTS assay to identify small molecule agonists of the estrogen receptor alpha (ER-alpha) signaling pathway in the presence of an antagonist (AID 1259383; calls by dose curve; further: top concentration of the series differs between compounds; nearly all actives have a fitted effect of over 15% in size)
Procedure, shortened: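 Quantitative HTS confirmation: compounds titrated at 15 concentrations onto estrogen-deprived VM7Luc4E2 cells carrying a four-ERE luciferase construct, with ICI-182,780 present at 10.0nM final. Signal is luminescence after 22hr exposure.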

[12] = qHTS assay to identify small molecule agonists or antagonists of the thyroid stimulating hormone receptor (TSHR) signaling pathway - wild type cell line counter screen (AID 1259384; calls by dose curve; further: potency means the concentration at half of the fitted maximal effect)
Procedure, shortened: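 Wild-type HEK293 cells were plated 18 h at 37 C/5% CO2, pin-dosed with compound plus Ro20-1724 medium, held 30 min at room temperature, then given cAMP-d2 and anti-cAMP-cryptate; fluorescence was read after 1 h. Fifteen concentrations, triplicate.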

[13] = target: Thyrotropin receptor (Homo sapiens) (UniProt P16473); test: qHTS assay to identify small molecule antagonists of the thyroid stimulating hormone receptor (TSHR) signaling pathway (AID 1259385; calls by dose curve; further: nearly all actives have a fitted effect of over 20% in size)
Sequence of Thyrotropin receptor (Homo sapiens) (P16473 whole entry, looked up): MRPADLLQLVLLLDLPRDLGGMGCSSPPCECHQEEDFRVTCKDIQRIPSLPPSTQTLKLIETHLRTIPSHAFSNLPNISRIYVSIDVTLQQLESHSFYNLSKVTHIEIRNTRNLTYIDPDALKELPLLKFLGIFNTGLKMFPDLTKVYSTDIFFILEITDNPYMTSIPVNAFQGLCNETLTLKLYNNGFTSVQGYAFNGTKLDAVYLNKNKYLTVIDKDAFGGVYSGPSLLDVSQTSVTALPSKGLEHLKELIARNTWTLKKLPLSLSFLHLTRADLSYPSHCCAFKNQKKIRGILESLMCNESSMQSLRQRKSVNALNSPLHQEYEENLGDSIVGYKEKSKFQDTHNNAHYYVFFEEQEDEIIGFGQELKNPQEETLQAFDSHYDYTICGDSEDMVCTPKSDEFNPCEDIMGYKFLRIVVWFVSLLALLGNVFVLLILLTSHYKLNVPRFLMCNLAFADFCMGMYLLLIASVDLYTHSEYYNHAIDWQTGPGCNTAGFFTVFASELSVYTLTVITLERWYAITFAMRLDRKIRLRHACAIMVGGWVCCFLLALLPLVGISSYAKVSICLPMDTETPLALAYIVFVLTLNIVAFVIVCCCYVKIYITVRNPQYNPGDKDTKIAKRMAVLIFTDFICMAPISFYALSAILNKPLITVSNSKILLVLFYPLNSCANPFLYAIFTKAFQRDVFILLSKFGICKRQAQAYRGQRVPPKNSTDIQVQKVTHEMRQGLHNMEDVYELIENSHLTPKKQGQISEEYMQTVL
Procedure, shortened: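 TSHR-HEK293 cells were plated and held 18 h at 37C/5% CO2, then given compound plus Ro20-1724 and stimulated with TSH at 1.5 ng/mL final. After 30 min at room temperature, cAMP was detected with cAMP-d2/anti-cAMP-cryptate (1 h) by fluorescence.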

[14] = qHTS assay to identify small molecule antagonists of the sonic hedgehog signaling (Shh) pathway (AID 1259369; calls by dose curve; further: nearly all actives have a fitted effect of over 45% in size)
Procedure, shortened: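 NIH/3T3 stable Gli1-Luc clone, 2,000 cells/well, 4hr settle; cpd + conditioned medium 24hr; Luc reagent 30min RT; luminescence.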

[15] = qHTS assay to identify small molecule phospholipidosis (PLD) inducers (AID 1259344; active means well fitted curve in the direction sought with a large enough effect; an effect the other way counts as inactive or inconclusive)
Procedure, shortened: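 Cells (HepG2, 900 per well) attach for 4 h, receive LipidTOX Red and compound together, incubate 24 h at 37 C, are fixed 30 min with paraformaldehyde/Hoechst, then imaged at one site per well.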

[16] = qHTS assay to identify small molecule HDAC inhibitors (AID 1259364);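 further: wild-type HCT-116 cells with endogenous class I/II HDAC activity; top concentration of the series differs between compounds; nearly all actives have a fitted effect of over 45% in size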
Procedure, shortened: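 Screening used wild-type human colon HCT-116 cells incubated overnight, dosed with compounds for 2 hours, and assayed with a homogeneous luminogenic HDAC I/II reagent for 30 minutes at room temperature.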

[17] = target: Estrogen receptor beta (Homo sapiens) (UniProt Q92731); test: qHTS assay to identify small molecule agonists of the estrogen receptor beta (ER-beta) signaling pathway (AID 1259377; active means well fitted activation curve with a large enough effect in the signal ratio in the repeat runs, not every such curve was filed as active; the % refers to the signal ratio)
Sequence of Estrogen receptor beta (Homo sapiens) (Q92731 whole entry, looked up): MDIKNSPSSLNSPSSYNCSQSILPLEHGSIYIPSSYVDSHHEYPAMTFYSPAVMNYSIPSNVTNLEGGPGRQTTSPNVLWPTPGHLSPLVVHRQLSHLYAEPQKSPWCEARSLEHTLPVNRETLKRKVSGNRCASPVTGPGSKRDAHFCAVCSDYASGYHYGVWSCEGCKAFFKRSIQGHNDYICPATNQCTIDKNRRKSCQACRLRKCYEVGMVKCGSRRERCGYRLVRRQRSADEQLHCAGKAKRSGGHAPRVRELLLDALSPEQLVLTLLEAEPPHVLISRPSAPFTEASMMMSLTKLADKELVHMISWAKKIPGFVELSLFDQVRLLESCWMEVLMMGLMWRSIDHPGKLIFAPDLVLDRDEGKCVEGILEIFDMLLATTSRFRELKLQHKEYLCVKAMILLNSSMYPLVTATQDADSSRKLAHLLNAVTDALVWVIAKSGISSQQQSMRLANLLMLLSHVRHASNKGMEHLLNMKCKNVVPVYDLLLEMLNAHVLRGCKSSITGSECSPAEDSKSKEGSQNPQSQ
Procedure, shortened: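 qHTS in ER-beta-UAS-bla HEK293T cells: 6 hr settling, then 16 hr compound at 37C, then LiveBLAzer substrate 2 h at RT before fluorescence reading.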

[18] = target: Estrogen receptor beta (Homo sapiens) (UniProt Q92731); test: qHTS assay to identify small molecule antagonists of the estrogen receptor beta (ER-beta) signaling pathway (AID 1259378; active means well fitted inhibition curve with a large enough effect in the signal ratio in the repeat runs, not every such curve was filed as active; the % refers to the signal ratio)
Procedure, shortened: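 ER-beta-UAS-bla HEK293T (GripTite) cells in 2% charcoal-stripped FBS medium were preincubated 6 hr at 37C, dosed with compound, then stimulated with 1 nM E2 (final) for 16 hr; beta-lactamase reporter read by B/G FRET fluorescence after 2 hr substrate loading.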

Measured: Potency

CCOc1ccc2[nH]cc(C(=O)NCc3ccccc3)c(=O)c2n1
inactive: [1] | [2] | [4] | [5] | [6] | [7] | [8] | [9] | [10] | [11] | [12] | [13]
active: [3] 54.5 µM

CC(=O)/C(C)=C/C1C(C)=CCCC1(C)C (stereo unspecified)
inactive: [1] | [2] | [3] | [4] | [5] | [6] | [7] | [14] | [8] | [10] | [11] | [12] | [13]

CN1CCC[C@@H]1c1cccnc1
inactive: [1] | [2] | [15] | [16] | [4] | [5] | [6] | [7] | [14] | [9] | [10]

Nc1nc(N)c(-c2ccccc2)s1
inactive: [1] | [2] | [15] | [16] | [4] | [5] | [6] | [7] | [14] | [8] | [9] | [10]

CCCCOc1ccc(CC(=O)NO)cc1
inactive: [1] | [2] | [15] | [16] | [4] | [7] | [17] | [8] | [12] | [13]
active: [9] 9.44 µM

CC1(C)[C@H]2CC[C@]1(C)[C@H](O)C2
inactive: [1] | [2] | [15] | [16] | [4] | [5] | [6] | [14] | [17] | [18] | [8] | [9] | [10] | [13]

CC(C)CC=O
inactive: [1] | [2] | [3] | [4] | [5] | [6] | [7] | [14] | [17] | [18] | [9] | [10] | [11]

Cc1cc(CC(=O)O)c(C)n1-c1ccc(Cl)cc1
active: [9] 10.6 µM
inactive: [1] | [2] | [15] | [16] | [4] | [5] | [6] | [8] | [10] | [12] | [13]

CC(C)NCC(O)c1cc(O)cc(O)c1 (stereo unspecified)
active: [12] 8.1 µM
inactive: [1] | [2] | [15] | [16] | [4] | [5] | [6] | [7] | [14] | [9] | [10] | [13]

O=S1(=O)c2cccc3cccc(c23)N1CCCN1CCN(c2ccc(F)cc2)CC1
inactive: [1] | [2] | [15] | [16] | [4] | [5] | [6] | [14] | [17] | [8] | [10] | [11] | [12] | [13]
